The structures appear in SMILES notation. Out of some 69,000 compounds screened, about 8,600 (12%) showed an effect of 50% or more. This excerpt belongs to a sample that is enriched for strong results.

The test system of this assay is Plasmodium berghei. Briefly: Screen against P. berghei liver stage (PbLuc), transformed with Luciferase, at 10uM. The class given is functional, HepG2. Conditions: tested at 10 uM.
For the molecule `CC(C1CCN(Cc2cnc(-c3cccs3)nc2)CC1)N(C)C` (stereo unspecified), the INHIBITION was 18.8%.
Turning to `Cc1cccc(S(=O)(=O)NCC2CCN(c3cnccn3)CC2)c1`, the INHIBITION was -87.6%.
Turning to `Cc1noc(C)c1CN1C[C@@H](NC(=O)N(C)C)[C@H](C(C)C)C1`, the INHIBITION was -9.29%.
Take `CC(NCc1c(C(C)C)nn(C)c1N(C)C)C(=O)NC1CCCC1` (stereo unspecified): the INHIBITION came to -5.94%.
As for `CC(C)[C@@H]1CN(C2CCN(Cc3ccccc3)CC2)C[C@H]1NS(C)(=O)=O`, the figure is 64.9%; as for `OC(COCc1ccccc1F)CN1CCC(Cn2cccn2)CC1` (stereo unspecified), 46.3%; as for `CCCc1nnc(SCc2cc(=O)n3c4c(sc3n2)CCCC4)[nH]1`, -4.35%.
For `CC(CNC(=O)c1c[nH]nn1)Oc1cccc(Br)c1` (stereo unspecified), the INHIBITION was found to be -15%.
Regarding `O=C(COc1cccc(F)c1)N1C[C@@H](O)[C@H](N2CCOCC2)C1`, the INHIBITION is reported as 32.3%.
`Oc1nc(N2CCOCC2)nc2nccc(-c3ccccn3)c12`: the INHIBITION amounted to -21.3%.
Take `COc1cc(C(=O)N2CCCC(CNS(C)(=O)=O)C2)ccc1C` (stereo unspecified): the INHIBITION is recorded as 7.12%.
Regarding `Cc1csc(CNC(=O)N(C)Cc2ccc([S+](C)[O-])cc2)n1` (stereo unspecified), the INHIBITION was 20.6%.
For the molecule `Cc1nonc1C1CCCN1Cc1ccc(C(=O)Nc2nccs2)cc1` (stereo unspecified), the INHIBITION was 56.6%.
Turning to `CC(C)COCCC(=O)NCc1cn2cc(Br)ccc2n1`, the INHIBITION stood at 55.1%.
As for `Cc1nc(C(=O)N2CCN(S(=O)(=O)N(C)C)CC2)c(-c2ccccc2)s1`, the figure is 36.6%; as for `COc1ccc(C(=O)N2CCOCC2c2[nH]ncc2C)cc1F` (stereo unspecified), 3.75%.
Then `O=C(c1ccnnc1)N1C[C@H]2CCC[C@@]2(COCc2ccccn2)C1`, with 31.1%; and `Cc1ccc(C2CN(C(=O)NCc3nnc4ccccn34)CCO2)o1` (stereo unspecified), with 61.3%.
On to `Cc1cc(C)c2nc(CN3CC[C@@H](O)C3)cc(O)c2c1`, for which the INHIBITION is 20.1%.
Regarding `CN(C)Cc1cc(=O)n2c(n1)CN(C(=O)Cc1cccs1)CCC2`, the INHIBITION is 27.6%.
As for `Cc1nc(C)c(CNCC2(COc3cccnc3)C[C@@H](O)[C@@H](O)C2)s1` (stereo partly specified), the figure is 33.6%; as for `Cc1ccc(C(=O)NCCn2nc(-n3cncn3)ccc2=O)c(C)c1`, 16.5%.
As for `CC(=O)N(Cc1ncc(C)o1)C1CCN(Cc2ccon2)C1` (stereo unspecified), the figure is 3.73%.
As for `O=C(Nc1ccccc1-c1ccccc1)N1C[C@@H]2CNC[C@]2(C(=O)O)C1`, the figure is 55.4%; as for `CCCN(Cc1ccc(S(=O)(=O)NC)cc1)Cc1ccccc1OC`, 38.6%.
For `Cc1cc(NC(=O)CN2CCc3c(nc(C(C)C)n3C)C2)n(C)n1`, the INHIBITION came to 36%.
As for `O=C(CN1CCc2cncnc2C1)NC(c1ccccc1)C1CC1` (stereo unspecified), the figure is 24.4%; as for `CCOCc1ccccc1NC(=O)NC1CCN(C2CCCC2)C1` (stereo unspecified), 58.6%; as for `c1cc(NCc2ccncc2)nc(C2CCCN2)c1` (stereo unspecified), 14%.
For the molecule `CCS(=O)(=O)N(C)C1CCN(c2cccc(F)c2C(C)=O)CC1`, the INHIBITION worked out at -9.35%.
In the case of `c1ccc(CCCN2CC(n3cccn3)C2)cc1`, the INHIBITION is -5.81%.
Then `COc1ccc(OC)c(C(O)CNC(=O)Nc2ccc(F)cc2F)c1` (stereo unspecified), with -27%.
Regarding `CS(=O)(=O)N[C@@H]1CN(C(=O)c2cc3ccccc3s2)C[C@H]1O`, the INHIBITION is -19.7%.
`CC(C)N(Cc1ccccc1)Cc1csc(-c2ncccn2)n1`: the INHIBITION was -50.2%.
Take `CC(C#N)CSc1ccccc1NCC(=O)Nc1ccccc1` (stereo unspecified): the INHIBITION was 26.5%.
As for `CSc1ncc(CNCC2(N3CCCCC3)Cc3ccccc3C2)cn1`, the figure is 72.4%; as for `CC(C)Cc1nc(-c2ccnc(N3CCNCC3)n2)no1`, 31.2%; as for `Cc1cc(F)ccc1CCNC(=O)NCC(C)N1CCOCC1` (stereo unspecified), 11.1%.
With `O=C(Cc1ccc2c(c1)CCCC2)Nc1cccnc1N1CCSCC1`, the INHIBITION amounted to 53.5%.
Take `O=C(N[C@@H]1CN(Cc2c[nH]nc2-c2ccccc2)C[C@H]1O)c1cc[nH]n1`: the INHIBITION is -3.182%.
Take `COC(=O)C1CCCCN1C(=O)c1cn(C/C=C/c2ccccc2)nn1` (stereo unspecified): the INHIBITION is on record as 9.79%.
As to `Cn1cc(CN2C[C@@H]3CN(Cc4ccoc4)CCO[C@@H]3C2)cn1`, the INHIBITION came out at 7.11%.
As for `CCCS(=O)(=O)N1CCO[C@H]2[C@H](OCc3ccccn3)CC[C@@H]21`, the figure is 33.5%; as for `CC(C)C(NC(=O)C1CC1)c1cc(O)nc(-c2cccnc2)n1` (stereo unspecified), 3.4%.
Turning to `COc1ccccc1OCC(=O)NS(=O)(=O)c1ccc(Cl)s1`, the INHIBITION is recorded as 31.3%.
Regarding `Cc1ccc(C(=O)N2CCCCC2c2[nH]ncc2S(C)(=O)=O)cn1` (stereo unspecified), the INHIBITION is 24.8%.
Regarding `CCn1cnnc1C1CCN(C(=O)CCCOc2ccccc2)CC1`, the INHIBITION was 60.9%.
As for `CCN(Cc1cccc2c1OCO2)C(=O)Nc1ccncc1`, the figure is 46.5%.
Then `CC1CN(C(=O)c2ccc(=O)n(C)c2)c2ccccc2NC1=O` (stereo unspecified), with -12.2%; and `Cn1cc(N2CCC3(CCN(C(=O)[C@H]4CCCO4)C3)C2=O)cn1` (stereo partly specified), with 12.7%.
As for `CO[C@@H]1CCN(C2CCOCC2)C[C@@H]1Cc1ccccc1`, the figure is -84.9%; as for `CC(=O)Nc1ncc(S(=O)(=O)N2CCOCC2)s1`, 21.7%.
Regarding `Cc1cnn(CCC(=O)N2CCN(c3nccs3)CC2)c1`, the INHIBITION is on record as 23.5%.
For the molecule `Cc1ccc(C(=O)N2CCC(O)(CN3CCc4ccccc4C3)C2)s1` (stereo unspecified), the INHIBITION turned out to be 51.5%.
Then `CCOCCn1c(=O)[nH]c2cc(C(=O)N(C)Cc3cnn(C)c3)ccc21`, with 24.065%; and `c1coc(CN2CCOC3(COCCN(Cc4ccncc4)C3)C2)c1` (stereo unspecified), with 31.7%.
Regarding `COCCN1CCC12CCN(C(=O)c1ccsc1)CC2`, the INHIBITION was determined as -20.8%.
Then `Cc1nc(CN(C)C2CCCN(Cc3noc(C4CC4)n3)C2)oc1C` (stereo unspecified), with 40.2%; and `COCC(=O)NC[C@]1(O)CN(Cc2ccc3c(c2)OCCO3)C[C@H]1O`, with 66.8%.
Take `CN(CC(=O)N1CCC(N(C)c2ccccc2)CC1)c1cnccn1`: the INHIBITION was 9.9%.
In the case of `O=C(CN1CCCC1Cn1cncn1)NCCOc1cccc(F)c1` (stereo unspecified), the INHIBITION is given as 20.1%.
For the molecule `CC(C)N(C)Cc1nnc2n1CCN(CC1CC1)CC2`, the INHIBITION was determined as 20.1%.
As for `CC(=O)c1cccc(OCCCC(=O)N(C)Cc2cnc(C)s2)c1`, the figure is 55.4%; as for `Cc1nnc(NC(=O)NCC(C)N2CCOCC2)s1` (stereo unspecified), 2.05%.
With `Cc1ccsc1CN(CCN(C)C)C(=O)c1cc2ccccc2[nH]1`, the INHIBITION was 71%.
Turning to `CS(=O)(=O)N1CCCn2nc(CNc3ncccn3)cc2C1`, the INHIBITION was 34.9%.
Regarding `Cc1nnc(N2C[C@H](C(=O)NCc3ccco3)[C@@H]3CCO[C@@H]3C2)s1`, the INHIBITION came out at 15.4%.
As to `NC(=O)C1CCCN(C(=O)c2cnc3c(cnn3C3CCCC3)c2)C1` (stereo unspecified), the INHIBITION is 56.6%.
As for `CC(C)C(=O)N1CC[C@@H]2[C@H](CC1)N(Cc1cccnc1)CCS2(=O)=O`, the INHIBITION came out at -20.1%.
With `CNC(=O)c1n[nH]c2c1C(c1cccc3[nH]ccc13)CC(=O)N2` (stereo unspecified), the INHIBITION stood at 24.4%.
For `CCn1ncc2c1CN(C(=O)c1cc(C)oc1C)CC2COC` (stereo unspecified), the INHIBITION was determined as -12.1%.

The record behind these values is ChEMBL document CHEMBL4513216, “Probing the Open Global Health Chemical Diversity Library for Multistage-Active Starting Points for Next-Generation Antimalarials” (ACS Infect Dis, 2020).
